Values joined by “and” are separate entries in the source; they are usually repeats but may differ in a detail not shown here. Equal entries are not always repeated. Results filed as inconclusive are left out. Active and inactive are the calls of the source. How the source made its calls, unless noted: active means hit-call score of the fitted dose curve at least 0.9, where 1 is the maximum; inactive means score below 0.9.
How the values were obtained:
[1] = ACEA_ER_80hr: ACEA Biosciences xCELLigence Real-Time Cell Analysis on Estrogen Receptor Agonism for Proliferation (AID 2282667; active means hit-call score of the fitted dose curve at least 0.9, where 1 is the maximum); settings: T47D proliferation, impedance (xCELLigence), 80 h
Method in brief: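 Impedance readout (RT-CES) of T47D proliferation at 80 h post-dose; gain of signal vs DMSO baseline. Compounds: 8 conc, 1:4 serial, top 100 uM final, ≤0.5% DMSO; biological duplicate.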

[2] = APR_HepG2_CellCycleArrest_24hr: Apredica 24-hour HepG2 Assay for Cell Cycle Arrest (AID 2282905); settings: imaging, actives raise or lower the signal;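 further: cell cycle arrest scored as ratio of 2N to 4N nuclear DNA content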
Method in brief: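 Compounds (0.39 to 200 uM, final DMSO 0.5% v/v) are applied to HepG2 cells for 24 hours; cells are then fixed, permeabilized and nuclei labeled with Hoechst 33342. Automated imaging measures DNA content, and activity is fitted in both directions against DMSO.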

[3] = APR_HepG2_NuclearSize_24hr: Apredica 24-hour HepG2 Assay for Nuclear Size (AID 2282907); settings: high-content imaging, actives raise or lower the signal
Method in brief: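 Nuclear size is measured by fluorescence high-content imaging of Hoechst-labelled HepG2 nuclei after 24 hr of treatment (0.39–200 uM, 0.5% DMSO). Cells are fixed in 3.7% formaldehyde before staining, and DMSO serves as the baseline for bidirectional curve fitting.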

[4] = APR_HepG2_CellLoss_24hr: Apredica 24-hour HepG2 Assay for Cell Loss (AID 2282908); settings: high-content imaging;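 on AC50: fit in both directions so a hit may be cell loss or gain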
Method in brief: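 Nuclear count serves as the viability measure: treated cells are fixed, permeabilized and labelled with Hoechst 33342, and six images per well are analysed to identify valid nuclei. Doses span 0.39–200 uM, and activity in either direction is scored against DMSO.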

[5] = APR_HepG2_MicrotubuleCSK_24hr: Apredica 24-hour HepG2 Assay for Microtubule CSK Stabilty (AID 2282909); settings: HepG2 microtubule cytoskeleton imaging, actives raise or lower the signal
Method in brief: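 Compounds were applied to HepG2 cells for 24 hours across 0.39–200 uM in duplicate, with final DMSO at 0.5% v/v. Fixed, permeabilized cells were labeled for alpha-tubulin and nuclei, and tubulin fluorescence was quantified by imaging, fitted bidirectionally against DMSO.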

[6] = APR_HepG2_MitoticArrest_24hr: Apredica 24-hour HepG2 Assay for Mitotic Arrest (AID 2282910); settings: high-content imaging, actives raise or lower the signal
Method in brief: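 HepG2, 24 hr dosing, 0.39–200 uM, 0.5% DMSO final. Formaldehyde-fixed, Triton-permeabilised, anti-phospho-histone H3 plus Hoechst. ArrayScan imaging at 20x; bidirectional fit vs DMSO baseline.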

[7] = APR_HepG2_MitoMembPot_24hr: Apredica 24-hour HepG2 Assay for Mitochondrial Membrane Potential (AID 2282911); settings: imaging, actives raise or lower the signal
Method in brief: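 HepG2, 24 hr dosing, 10 concentrations 0.39–200 uM, 0.5% DMSO final. Live-cell MitoTracker Red CMXRos 250 nM 30 min, then 3.7% formaldehyde fix. HCS fluorescence imaging, 20x; bidirectional fit vs DMSO baseline.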

[8] = APR_HepG2_MitoMass_24hr: Apredica 24-hour HepG2 Assay for Mitochondrial Mass (AID 2282912); settings: high-content imaging, actives raise or lower the signal
Method in brief: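 After 24 hr of treatment at 0.39 to 200 uM, HepG2 cells take up 250 nM MitoTracker Red CMXRos for 30 min and are then fixed with 3.7% formaldehyde. Per-well images are quantified, and any change in either direction is scored against solvent.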

[9] = APR_HepG2_p53Act_24hr: Apredica 24-hour HepG2 Assay for p53 Activation (AID 2282913); settings: high-content imaging, actives raise or lower the signal;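 further: p53 protein immunofluorescence averaged per cell in HepG2 with Hoechst nuclei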
Method in brief: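 Read-out: Cy5 immunofluorescence for p53 in fixed, permeabilized HepG2, imaged by HCS with Hoechst-defined nuclei. Dosing was 24 hr at 0.39–200 uM in 0.5% DMSO. Curves were fitted bidirectionally relative to DMSO.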

[10] = APR_HepG2_CellCycleArrest_72hr: Apredica 72-hour HepG2 Assay for Cell Cycle Arrest (AID 2282914); settings: high-content imaging, actives raise or lower the signal
Method in brief: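 HepG2, 72 hr exposure, 10-point 0.39–200 uM, duplicate, 0.5% DMSO final. Fix 3.7% formaldehyde 30 min RT, Triton X-100 0.5%, Hoechst 33342 2 ug/mL. ArrayScan 20x, six fields/well; DNA content per nucleus; bidirectional fit vs DMSO.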

[11] = APR_HepG2_CellLoss_72hr: Apredica 72-hour HepG2 Assay for Cell Loss (AID 2282915); settings: high-content imaging
Method in brief: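 HepG2 cells exposed 72 h to compound at 0.39–200 uM (10 concentrations, duplicate) in 0.5% DMSO. Fixed with 3.7% formaldehyde and Hoechst 33342-stained. Imaged at 20x; nuclear count gives cell number, fitted bidirectionally versus DMSO.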

[12] = APR_HepG2_P-H2AX_72hr: Apredica 72-hour HepG2 Assay for H2AX Phosphorylation (AID 2282916); settings: imaging, actives raise or lower the signal;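 further: phospho-histone H2A.x immunostain intensity per cell marking DNA damage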
Method in brief: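 Human hepatoma HepG2 cells are dosed across ten concentrations (0.39 to 200 uM, 0.5% v/v DMSO) and incubated 72 hr. Phospho-histone H2A.x is then detected by antibody staining alongside c-Jun and Hoechst, and quantified by automated fluorescence imaging.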

[13] = APR_HepG2_MitoMembPot_72hr: Apredica 72-hour HepG2 Assay for Mitochondrial Membrane Potential (AID 2282917); settings: imaging, actives raise or lower the signal
Method in brief: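 HepG2 cells dosed 72 hr with compound at 0.39–200 uM in duplicate, 0.5% v/v DMSO final. Mitochondria stained with 250 nM MitoTracker Red CMXRos for 30 min before formaldehyde fixation, imaged by high-content fluorescence; bidirectional fit versus DMSO.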

[14] = APR_HepG2_MitoticArrest_72hr: Apredica 72-hour HepG2 Assay for Mitotic Arrest (AID 2282918); settings: high-content imaging, actives raise or lower the signal
Method in brief: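 HepG2, 72 hr exposure, 0.39–200 uM in duplicate, 0.5% v/v DMSO final. Formaldehyde-fixed, Triton-permeabilized, anti-phospho-histone H3/FITC plus Hoechst. ArrayScan imaging at 20x; curves fit bidirectionally against DMSO baseline.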

[15] = APR_HepG2_MicrotubuleCSK_72hr: Apredica 72-hour HepG2 Assay for Microtubule CSK Stabilty (AID 2282919); settings: HepG2 microtubule cytoskeleton, high-content imaging, actives raise or lower the signal
Method in brief: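 HepG2, 72 hr cmpd exposure, 0.39–200 uM (10 pts, duplicate), 0.5% DMSO. 3.7% formaldehyde fix, 0.5% Triton perm, anti-alpha-tubulin/Cy5 plus Hoechst. HCS fluorescence intensity; bidirectional fit vs DMSO baseline; taxol as positive control.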

[16] = APR_HepG2_P-H2AX_24hr: Apredica 24-hour HepG2 Assay for H2AX Phosphorylation (AID 2282920); settings: high-content imaging, actives raise or lower the signal
Method in brief: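 HCS fluorescence imaging of phospho-H2A.x immunostain (with Hoechst 33342 nuclear counterstain) in HepG2 after 24 hr compound exposure; 10 concentrations, 0.39–200 uM, duplicate wells, 0.5% v/v DMSO. Gain or loss of signal fitted relative to DMSO baseline.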

[17] = APR_HepG2_StressKinase_24hr: Apredica 24-hour HepG2 Assay for Stress Kinase (AID 2282922); settings: HepG2 stress kinase (phospho-c-Jun) imaging, actives raise or lower the signal
Method in brief: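 Read-out: phospho-c-Jun immunofluorescence (Cy3 secondary) quantified by high-content imaging at 20x, nuclei defined by Hoechst 33342. Human HepG2 liver cells dosed 24 hr, 0.39–200 uM, DMSO 0.5% v/v; gain or loss of signal fitted relative to DMSO.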

[18] = APR_HepG2_MitoMass_72hr: Apredica 72-hour HepG2 Assay for Mitochondrial Mass (AID 2282924); settings: high-content imaging, actives raise or lower the signal;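 further: MitoTracker Red CMXRos stain intensity per cell imaged as mitochondrial mass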
Method in brief: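 Read-out: MitoTracker Red fluorescence intensity from automated imaging (20x, six fields per well) in human HepG2 liver cells. Dosing ran 72 hr, 0.39–200 uM, 0.5% DMSO; bidirectional curve fitting versus DMSO baseline.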

[19] = APR_HepG2_StressKinase_72hr: Apredica 72-hour HepG2 Assay for Stress Kinase (AID 2282921); settings: HepG2 stress kinase (phospho-c-Jun) imaging, actives raise or lower the signal
Method in brief: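 After a 72 h compound treatment spanning 0.39 to 200 uM, formaldehyde-fixed cells are labelled for phosphorylated c-Jun and nuclei, imaged by automated fluorescence microscopy, and activity is fitted in both directions relative to DMSO controls.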

[20] = APR_HepG2_p53Act_72hr: Apredica 72-hour HepG2 Assay for p53 Activation (AID 2282923); settings: high-content imaging, actives raise or lower the signal;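 further: average cellular p53 protein immunofluorescence intensity in HepG2 cells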
Method in brief: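 Imaging-based endpoint: after 72 hr compound exposure (up to 200 uM, 0.5% DMSO), fixed and permeabilized monolayers were labelled with anti-p53 antibody and imaged; signal change in either direction was fitted relative to DMSO controls.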

Measured: AC50

COc1ccc([N+](=O)[O-])cc1N
not listed: [19] | [20]
inactive: all other assays above

Cc1ccc(S(=O)(=O)O)c(C)c1
inactive: [1]

NCC(F)(F)C(F)(F)C(F)(F)C(F)(F)C(F)(F)C(F)(F)C(F)(F)F
inactive: [1]

c1ccc2c(c1)Cc1ccccc1-2
not listed: [19] | [20]
inactive: all other assays above

c1ccc2c(c1)ccc1ccccc12
not listed: [14] | [20]
inactive: all other assays above

CCN(CC)CCNc1ccc(CNC=O)c2sc3ccc(OC)cc3c(=O)c12
active: [2] 5.68 µM | [4] 60.2 µM | [6] 7.05 µM | [8] 32.6 µM | [9] 2.62 µM | [10] 6.28 µM | [11] 7.4 µM | [16] 5.94 µM
not listed: [14] | [19] | [20]
inactive: all other assays above

FC(F)(I)C(F)(F)C(F)(F)C(F)(F)C(F)(F)C(F)(F)I
active: [1] 6.86 nM and 252 nM

O=[N+]([O-])c1ccc(O)cc1
not listed: [8] | [14] | [19] | [20]
inactive: all other assays above

CC[C@H](c1ccc(O)cc1)[C@@H](CC)c1ccc(O)cc1
active: [1] 6.89 nM and 5.23 nM and 2.6 nM | [7] 0.0485 µM
not listed: [8] | [20]
inactive: all other assays above

OC1CCCCC1
not listed: [8]
inactive: all other assays above

CCOC(=O)CC(O)(CC(=O)OCC)C(=O)OCC
active: [1] 750 nM
not listed: [8] | [14] | [19] | [20]
inactive: all other assays above

COC(=O)CCCCC(=O)OC
not listed: [19] | [20]
inactive: all other assays above

CCCCC(CC)COC(=O)CCCCC(=O)OCc1ccccc1 (centres undefined)
not listed: [8] | [14] | [19] | [20]
inactive: all other assays above

CCCOc1sc(C(=O)N2CCC(c3cc(CN)ccc3F)CC2)c(C)c1Br
inactive: [1] | [3] | [8] | [10] | [13] | [17]
active: [2] 22.3 µM | [4] 6.74 µM | [5] 15.6 µM | [6] 5.77 µM | [7] 7.27 µM | [9] 4.2 µM | [11] 7.86 µM | [12] 22.7 µM | [14] 5.79 µM | [15] 6.58 µM | [16] 4.23 µM | [18] 44.5 µM

CC[C@H](C)[C@@H](C(=O)O)n1sc2ccccc2c1=O
active: [7] 100 µM
not listed: [8] | [19] | [20]
inactive: all other assays above

COc1cc(CCC(=O)CC(=O)CCc2ccc(O)c(OC)c2)ccc1O
active: [12] 96.6 µM
not listed: [8] | [14] | [20]
inactive: all other assays above
